Data reported in PubChem BioAssay (Tox21).
Results filed as inconclusive are left out. A call without a number means that no potency is given here. Active and inactive are the calls of the source. Unless noted, the call rests on the fitted dose curve; in most records, active means well fitted curve in the direction sought with a large enough effect in the repeat runs; inconclusive means weak or mixed curves; inactive means no such curve, though single readings can be large; an effect the other way counts as inactive or inconclusive.

Legend:
[1] = qHTS assay to identify small molecule antagonists of the estrogen related receptor (ERR) signaling pathway from Tox21 library - cell viability counter screen (AID 1224834); further: nearly all actives have a fitted effect of over 30% in size; further: potency means the concentration at half of the fitted maximal effect
How it was run: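 Fluorescence from CellTiter-Fluor gives the viability read-out, taken 30 min after reagent addition. Before that, ERR cells seeded 6 h earlier were incubated with compounds for 17.5 h at 37 C.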

[2] = target: Luciferin 4-monooxygenase (Photinus pyralis) (UniProt P08659); assay: qHTS assay to identify small molecule inhibitors of firefly luciferase (AID 1224835); further: nearly all actives have a fitted effect of over 25% in size; further: potency means the concentration at half of the fitted maximal effect
Sequence of Luciferin 4-monooxygenase (Photinus pyralis) (P08659 whole entry, looked up): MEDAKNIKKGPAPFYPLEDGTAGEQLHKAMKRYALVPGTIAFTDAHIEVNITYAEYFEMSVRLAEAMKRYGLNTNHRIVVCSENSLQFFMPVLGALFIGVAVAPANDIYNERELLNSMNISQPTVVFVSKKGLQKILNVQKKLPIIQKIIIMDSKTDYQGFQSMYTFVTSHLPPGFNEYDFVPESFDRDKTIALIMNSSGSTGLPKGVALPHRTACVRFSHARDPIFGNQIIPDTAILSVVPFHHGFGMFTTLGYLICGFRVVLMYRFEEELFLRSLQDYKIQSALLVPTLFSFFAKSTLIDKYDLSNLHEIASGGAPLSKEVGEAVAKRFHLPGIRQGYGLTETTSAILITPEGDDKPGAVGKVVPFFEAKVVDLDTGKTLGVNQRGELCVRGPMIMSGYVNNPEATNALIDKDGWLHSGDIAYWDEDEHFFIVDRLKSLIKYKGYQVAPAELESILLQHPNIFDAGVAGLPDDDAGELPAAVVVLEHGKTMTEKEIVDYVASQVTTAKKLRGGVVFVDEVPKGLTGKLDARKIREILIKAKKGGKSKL
How it was run: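 Biochemical qHTS: compounds run as interplate titrations against purified firefly enzyme, with D-luciferin and ATP each at its KM concentration. Light output recorded by CCD imaging.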

[3] = qHTS assay to identify small molecule agonists of the constitutive androstane receptor (CAR) signaling pathway - cell viability counter screen (AID 1224836); further: series mostly up to about 92 µM; nearly all actives have a fitted effect of over 45% in size
How it was run: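 23 h treatment, 37 C, 5% CO2. Cell line: HepG2 stably expressing hCAR with a CYP2B6-2.2kb construct. Co-treatment: PK11195, 0.75 uM final. Read-out: CellTiter-Fluor fluorescence intensity.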

[4] = qHTS assay to identify small molecule antagonists of the constitutive androstane receptor (CAR) signaling pathway - cell viability counter screen (AID 1224837); further: series mostly up to about 92 µM; nearly all actives have a fitted effect of over 45% in size
How it was run: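 HepG2-CYP2B6-hCAR cells, 2500/well, 4 hr pre-incubation; compound titration, 15 conc.; CITCO 50 nM final; 23 hr, 37 C/5% CO2; CellTiter-Fluor, fluorescence intensity.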

[5] = target: Nuclear receptor subfamily 1 group I member 3 (Homo sapiens) (UniProt Q14994); assay: qHTS assay to identify small molecule antagonists of the constitutive androstane receptor (CAR) signaling pathway (AID 1224838);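 further: HepG2 cells stably expressing hCAR with CYP2B6 luciferase reporter stimulated by CITCO; nearly all actives have a fitted effect of over 40% in size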
Sequence of Nuclear receptor subfamily 1 group I member 3 (Homo sapiens) (Q14994 whole entry, looked up): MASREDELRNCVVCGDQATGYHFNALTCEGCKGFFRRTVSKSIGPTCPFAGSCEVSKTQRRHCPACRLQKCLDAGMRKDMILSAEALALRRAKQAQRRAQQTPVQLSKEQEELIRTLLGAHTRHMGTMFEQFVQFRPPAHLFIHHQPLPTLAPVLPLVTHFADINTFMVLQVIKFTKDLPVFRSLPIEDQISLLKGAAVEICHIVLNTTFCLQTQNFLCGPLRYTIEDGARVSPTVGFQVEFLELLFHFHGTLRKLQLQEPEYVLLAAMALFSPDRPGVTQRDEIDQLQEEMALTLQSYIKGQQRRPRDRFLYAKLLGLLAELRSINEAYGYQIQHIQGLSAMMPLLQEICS
How it was run: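 HepG2-CYP2B6-hCAR cells; 4 h pre-incubation; cpd (15 conc) + CITCO 50 nM final; 24 h, 37 C/5% CO2; ONE-Glo, luminescence.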

[6] = target: Nuclear receptor subfamily 1 group I member 3 (Homo sapiens) (UniProt Q14994); assay: qHTS assay to identify small molecule agonists of the constitutive androstane receptor (CAR) signaling pathway (AID 1224839); further: nearly all actives have a fitted effect of over 15% in size; further: potency means the concentration at half of the fitted maximal effect
How it was run: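 Compounds tested at 15 concentrations on HepG2 cells stably harbouring hCAR and CYP2B6-2.2kb reporter constructs, co-treated with PK11195 (0.75 uM final), 24 h at 37 C; luminescent reporter signal quantified.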

[7] = qHTS assay to identify small molecule antagonists of the estrogen related receptor signaling pathway with the pleiotropic PPARgamma coactivator (PGC) from Tox21 10K library - cell viability counter screen (AID 1224840; active means well fitted cell-killing curve with a large enough effect in the repeat runs, not every such curve was filed as active; further: nearly all actives have a fitted effect of over 40% in size)
How it was run: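 PGC/ERR cells, 2,000/well; 6 h pre-incubation 37 C/5% CO2; cpd in DMSO via pin tool; 17.5 h 37 C; CellTiter-Fluor, 30 min; fluorescence.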

[8] = target: Thyrotropin receptor (Homo sapiens) (UniProt P16473); assay: qHTS assay to identify small molecule agonists of the thyroid stimulating hormone receptor (TSHR) signaling pathway (AID 1224843; calls by dose curve; further: nearly all actives have a fitted effect of over 45% in size; further: potency means the concentration at half of the fitted maximal effect)
Sequence of Thyrotropin receptor (Homo sapiens) (P16473 whole entry, looked up): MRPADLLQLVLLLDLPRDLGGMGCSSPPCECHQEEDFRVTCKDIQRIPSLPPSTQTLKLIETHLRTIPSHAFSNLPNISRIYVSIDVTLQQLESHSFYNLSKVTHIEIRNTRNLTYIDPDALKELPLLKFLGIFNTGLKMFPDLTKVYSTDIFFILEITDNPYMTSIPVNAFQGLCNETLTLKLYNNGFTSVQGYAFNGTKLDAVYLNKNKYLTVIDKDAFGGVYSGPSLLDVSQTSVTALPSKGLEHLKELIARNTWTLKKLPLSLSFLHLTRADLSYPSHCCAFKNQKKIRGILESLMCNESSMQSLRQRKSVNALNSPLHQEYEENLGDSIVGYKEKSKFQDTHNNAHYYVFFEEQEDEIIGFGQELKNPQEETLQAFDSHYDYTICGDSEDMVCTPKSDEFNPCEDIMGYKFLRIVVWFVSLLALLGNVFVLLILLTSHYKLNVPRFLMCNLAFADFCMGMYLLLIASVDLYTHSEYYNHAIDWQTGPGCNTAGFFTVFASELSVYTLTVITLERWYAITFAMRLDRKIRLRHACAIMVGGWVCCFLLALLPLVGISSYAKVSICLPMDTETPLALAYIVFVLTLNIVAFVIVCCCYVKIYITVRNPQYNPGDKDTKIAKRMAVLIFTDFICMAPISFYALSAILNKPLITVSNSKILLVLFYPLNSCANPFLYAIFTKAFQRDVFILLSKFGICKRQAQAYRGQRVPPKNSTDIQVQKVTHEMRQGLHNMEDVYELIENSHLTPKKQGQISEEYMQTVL
How it was run: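 TSHR-HEK293 cells in agonist mode, 30 min room-temperature step, then cAMP measured by competitive HTRF (cAMP-d2 with anti-cAMP cryptate) after 1 h at room temperature. Tested at 15 concentrations in triplicate.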

[9] = qHTS assay to identify small molecule antagonists of the estrogen related receptor signaling pathway with the pleiotropic PPARgamma coactivator (PGC) from Tox21 10K library (AID 1224841; call rule not given here; further: series mostly up to about 92 µM; actives are mostly falling curves and most rising ones were filed inactive; nearly all actives have a fitted effect of over 50% in size)
How it was run: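 PGC/ERR cell line, 2,000 cells/well; 6 h pre-incubation 37 C/5% CO2; compounds (DMSO) pinned in; 18 h, 37 C; One-Glo, 30 min RT; luminescence.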

[10] = qHTS assay to identify small molecule agonists of the estrogen related receptor signaling pathway with the pleiotropic PPARgamma coactivator (PGC) from Tox21 10K library (AID 1224842); further: nearly all actives have a fitted effect of over 15% in size
How it was run: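 PGC/ERR reporter cell line, 2,000 cells per well, incubated 6 h at 37 C before 23 nL compound in DMSO was added. After 18 h at 37 C, One-Glo luminescence read following 30 min at room temperature.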

SMILES	Potency [1]	Potency [2]	Potency [3]	Potency [4]	Potency [5]	Potency [6]	Potency [7]	Potency [8]	Potency [9]	outcome [10]
O=P(O)(Oc1ccccc1)Oc1ccccc1	inactive	inactive	inactive	inactive	inactive	inactive	inactive	inactive	–	–
CCC1(c2ccccc2)C(=O)N=C(O)NC1=O (centres undefined)	inactive	inactive	inactive	inactive	inactive	inactive	inactive	inactive	–	–
ClC(Cl)Br	inactive	inactive	inactive	inactive	inactive	inactive	inactive	inactive	–	–
Nc1ccccc1Cl	inactive	inactive	inactive	inactive	inactive	inactive	inactive	inactive	–	–
COP(N)(=S)Oc1ccccc1C(=O)OC(C)C (centres undefined)	inactive	inactive	inactive	inactive	inactive	30.6 µM (active)	inactive	inactive	–	–
CCCCOC(=O)[C@@H](C)Oc1ccc(Oc2ccc(C#N)cc2F)cc1	inactive	inactive	inactive	inactive	inactive	inactive	–	–	inactive	inactive
ClCC(Cl)Cl	inactive	inactive	inactive	inactive	inactive	inactive	inactive	inactive	–	–
COC(=O)C(c1ccccc1)C1CCCCN1 (centres undefined)	inactive	inactive	inactive	inactive	inactive	inactive	inactive	inactive	–	–
O=S(=O)(O)C(F)(F)C(F)(F)C(F)(F)C(F)(F)C(F)(F)C(F)(F)F	inactive	inactive	inactive	inactive	inactive	inactive	inactive	inactive	–	–
C1CCC(C2CCCCC2)CC1	inactive	inactive	inactive	inactive	inactive	inactive	–	inactive	inactive	inactive
CC(=O)CCc1ccc2c(c1)OCO2	inactive	inactive	inactive	inactive	inactive	inactive	–	inactive	inactive	inactive
O=C(O)c1cccc(Cl)c1	inactive	inactive	inactive	inactive	inactive	inactive	inactive	inactive	–	–
CCN(Cc1ccc(Cl)nc1)/C(=C/[N+](=O)[O-])NC	inactive	inactive	inactive	inactive	inactive	inactive	inactive	inactive	–	–
Nc1cnn(-c2ccccc2)c(=O)c1Cl	inactive	inactive	inactive	inactive	inactive	inactive	inactive	inactive	–	–
COc1cc(C[C@@H](C)N)c(OC)cc1C	inactive	inactive	inactive	inactive	inactive	inactive	–	inactive	inactive	inactive
Cc1ncc2n1-c1ccc(Cl)cc1C(c1ccccc1F)=NC2	inactive	inactive	inactive	inactive	inactive	inactive	inactive	inactive	inactive	–
O=C(O)c1ccc2[nH]cc(CCCCN3CC=C(c4ccccc4)CC3)c2c1	inactive	inactive	inactive	inactive	inactive	inactive	inactive	inactive	–	–
Oc1c(Cl)cccc1Cl	inactive	inactive	inactive	inactive	inactive	inactive	inactive	inactive	–	–
CC(C)[N+](=O)[O-]	inactive	inactive	inactive	inactive	inactive	inactive	inactive	inactive	–	–

SMILES	Potency [1]	Potency [2]	Potency [3]	Potency [4]	Potency [5]	Potency [6]	Potency [7]	Potency [8]	Potency [9]	outcome [10]
O=C(Nc1ccccc1)c1ccccc1I	inactive	inactive	inactive	inactive	inactive	61.1 µM (active)	inactive	inactive	–	–
CNC(=O)N(C)c1nc2ccccc2s1	inactive	35.6 µM (active)	inactive	inactive	inactive	24.3 µM (active)	–	inactive	inactive	–
N#CC(O)c1ccccc1 (centres undefined)	inactive	inactive	inactive	inactive	inactive	inactive	inactive	inactive	–	–
CC(N)=S	inactive	inactive	inactive	inactive	inactive	inactive	inactive	inactive	–	–
CCCSC(=O)N(CCC)CCC	inactive	inactive	inactive	inactive	inactive	inactive	–	inactive	–	–
[As]#[In]	inactive	inactive	inactive	inactive	inactive	inactive	–	inactive	inactive	inactive
COC(=O)c1ccccc1S(=O)(=O)NC(=O)N(C)c1nc(C)nc(OC)n1	inactive	inactive	inactive	inactive	inactive	inactive	inactive	–	–	inactive
COP(=S)(OC)Oc1ccc(S(N)(=O)=O)cc1	inactive	inactive	inactive	inactive	inactive	inactive	inactive	inactive	–	–
CCC(=O)c1ccccc1	inactive	inactive	inactive	inactive	inactive	inactive	–	inactive	–	–
O=C(NCO)NCO	inactive	inactive	inactive	inactive	inactive	inactive	–	inactive	–	–
CC1(C)CON(Cc2ccccc2Cl)C1=O	inactive	inactive	inactive	inactive	–	48.6 µM (active)	inactive	–	–	–
CNC(=O)Oc1ccc(N(C)C)c(C)c1	inactive	inactive	inactive	inactive	inactive	–	inactive	inactive	inactive	inactive
C=CC1CC=CCC1 (centres undefined)	inactive	inactive	inactive	inactive	–	inactive	inactive	inactive	–	–
CN1C(=S)CN=C(c2ccccc2)c2cc(Cl)ccc21	inactive	inactive	inactive	inactive	inactive	–	inactive	inactive	–	–
CNC(=O)Oc1c(C(C)(C)C)cc(C)cc1C(C)(C)C	inactive	inactive	inactive	inactive	–	10.9 µM (active)	inactive	inactive	–	–
O=C1OC(CCN2CCCCC2)OC1(c1ccccc1)c1ccccc1 (centres undefined)	inactive	inactive	inactive	inactive	–	inactive	inactive	inactive	–	–
Fc1cc(Br)ccc1CBr	inactive	inactive	inactive	inactive	–	inactive	inactive	inactive	–	–
CC(=O)CC(c1ccc(Cl)cc1)c1c(O)c2ccccc2oc1=O (centres undefined)	inactive	inactive	inactive	inactive	–	inactive	inactive	inactive	–	–
Cc1cc(C)nc(Nc2ccccc2)n1	inactive	inactive	inactive	inactive	–	61.1 µM (active)	inactive	inactive	inactive	inactive

SMILES	Potency [1]	Potency [2]	Potency [3]	Potency [4]	Potency [5]	Potency [6]	Potency [7]	Potency [8]	Potency [9]	outcome [10]
CCN(CC)C(C)C(=O)c1ccccc1 (centres undefined)	inactive	inactive	inactive	inactive	inactive	inactive	–	inactive	–	–
OC(c1ccc(F)cc1)(c1cncnc1)c1ccccc1Cl (centres undefined)	inactive	inactive	inactive	inactive	–	inactive	inactive	–	–	–
NC1=NC(=O)C(c2ccccc2)O1 (centres undefined)	inactive	inactive	inactive	inactive	–	inactive	inactive	inactive	–	–
O=NN1CCCCC1	inactive	inactive	inactive	inactive	–	inactive	inactive	inactive	–	–
O=[N+]([O-])c1cccc2cccnc12	inactive	inactive	inactive	inactive	inactive	–	inactive	inactive	–	–
CCOP(=S)(Oc1cnc(C(C)(C)C)nc1)OC(C)C (centres undefined)	inactive	inactive	inactive	inactive	inactive	–	inactive	–	inactive	inactive
CSc1ccc(C(=O)C(C)(C)N2CCOCC2)cc1	inactive	inactive	inactive	inactive	–	30.6 µM (active)	inactive	2.73 µM (active)	–	inactive
c1ccc(N2CCNCC2)cc1	inactive	inactive	inactive	inactive	–	inactive	inactive	inactive	–	–
CCC/C(=N\OCC)C1=C(O)CC(CC(C)SCC)CC1=O (centres undefined)	inactive	inactive	inactive	inactive	inactive	–	inactive	–	–	–
Nc1cc(Cl)ccc1O	33.3 µM (active)	inactive	inactive	inactive	–	52.7 µM (active)	inactive	inactive	–	–
CCOP(=O)(OCC)OP(=O)(OCC)OCC	inactive	inactive	inactive	inactive	inactive	inactive	–	inactive	–	–
CCCCc1ccc(O)cc1	inactive	inactive	inactive	inactive	–	inactive	inactive	inactive	–	–
COC(=O)C1=CCCN(C)C1	inactive	inactive	inactive	inactive	inactive	–	–	inactive	–	–
CC(C=O)Cc1ccc2c(c1)OCO2 (centres undefined)	inactive	inactive	inactive	inactive	–	inactive	inactive	inactive	–	–
[Cl][Sn]([Cl])([Cl])[Cl]	inactive	inactive	inactive	inactive	–	inactive	inactive	–	–	–
CCCSC(=O)Cl	inactive	inactive	inactive	inactive	inactive	inactive	–	inactive	–	–
CCOC(=O)C1(c2ccccc2)CCN(CCc2ccc(N)cc2)CC1	inactive	inactive	inactive	inactive	–	inactive	inactive	inactive	–	inactive
COC(=O)c1c(C(F)F)nc(C(F)(F)F)c(C2=NCCS2)c1CC(C)C	inactive	inactive	inactive	inactive	inactive	–	inactive	inactive	inactive	inactive
O=C1OC(=O)C2C1C1(Cl)C(Cl)=C(Cl)C2(Cl)C1(Cl)Cl (centres undefined)	inactive	inactive	inactive	inactive	–	inactive	inactive	inactive	–	–
